# Measurements reported in publication PMC7826789 (International Journal of Molecular Sciences, 2021).
# Tests used:
# Settings in all cases: Compound Concentration (nM):1000
# [1] = test system: TXK
# [2] = test system: TYK2(JH1domain-catalytic)
# [3] = test system: TYK2(JH2domain-pseudokinase)
# [4] = test system: TYRO3
# [5] = test system: ULK1
# [6] = test system: ULK2
# [7] = test system: ULK3
# [8] = test system: T1, VEGFR2
# T1 construct: gene KDR
# [9] = test system: T2, VPS34
# T2 construct: gene PIK3C3
# [10] = test system: VRK2
# [11] = test system: WEE1
# [12] = test system: WEE2
# [13] = test system: WNK1
# [14] = test system: WNK2
# [15] = test system: WNK3
# [16] = test system: WNK4
# [17] = test system: T3, YANK1
# T3 construct: gene STK32A
# [18] = test system: T4, YANK2
# T4 construct: gene STK32B
# [19] = test system: T5, YANK3
# T5 construct: gene STK32C
# [20] = test system: T6, YES
# T6 construct: gene YES1
# 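Note: KINOMEscan scanMAX binding as percent activity remaining versus control; lower means stronger binding.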
SMILES,Percent Control [1] [%],Percent Control [2] [%],Percent Control [3] [%],Percent Control [4] [%],Percent Control [5] [%],Percent Control [6] [%],Percent Control [7] [%],Percent Control [8] [%],Percent Control [9] [%],Percent Control [10] [%],Percent Control [11] [%],Percent Control [12] [%],Percent Control [13] [%],Percent Control [14] [%],Percent Control [15] [%],Percent Control [16] [%],Percent Control [17] [%],Percent Control [18] [%],Percent Control [19] [%],Percent Control [20] [%]
NS(=O)(=O)c1ccc(N/N=C2\C(=O)Nc3ccc(C(=O)NCc4ccncc4)cc32)cc1 [GW300657X],100,70,31,80,15,26,31,84,71,74,93,59,92,78,95,73,100,100,100,100
COc1cc(/C=N/Nc2ncnc3[nH]ncc23)ccc1O [GW578748X],83,43,0.2,99,48,43,6.1,52,87,100,100,80,100,70,64,100,100,100,100,87
CN1CCN(C(=O)c2ccc(NC(=O)Nc3ccc(N(C)c4ccnc(Nc5ccc(CS(C)(=O)=O)cc5)n4)cc3)cc2)CC1.Cl [GW830263A],15,4.2,6.5,92,79,78,7.6,1.1,74,93,100,99,94,67,93,100,68,100,100,96
COc1cc2ncn(-c3cc(O[C@H](C)c4ccccc4Cl)c(C(N)=O)s3)c2cc1OC [GSK237701A],96,45,97,100,92,75,100,33,0.3,80,100,76,2.9,6.1,0.8,11,91,100,92,87
O=C1Nc2ccc(C(=O)c3ccco3)cc2C1=Cc1cc(Cl)c(O)c(Cl)c1 [GW406108X],100,35,41,86,–,71,60,78,11,74,100,100,89,100,93,100,100,100,100,100
